Test [1] relates to T1, JNK3.
T1 construct: gene MAPK10

Test [2] has as its system LIMK1.
In test [3] the test system is LYN.
Test [4] relates to T2, LZK.
T2 construct: gene MAP3K13

In test [5] the test system is MAK.
In test [6] the test system is MAP4K2.
The subject of test [7] is MAP4K4.
Test [8] relates to MAP4K5.
For test [9], the system named is MARK1.
The subject of test [10] is T3, MEK1.
T3 construct: gene MAP2K1

For test [11], the system named is T4, MEK2.
T4 construct: gene MAP2K2

Test [12] has as its system T5, MEK6.
T5 construct: gene MAP2K6

Test [13] relates to T6, MINK.
T6 construct: gene MINK1

Test [14] has as its system MKNK2.
The test system of test [15] is T7, MLK1.
T7 construct: gene MAP3K9

Where only a bound is given, the exact number is not on record here.
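Note: kd values determined as follow-up on hits from a single-replicate KINOMEscan panel screen.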

One may read the Kd as the equilibrium constant for the complex coming apart. A high value points to weaker binding. `COC(=O)c1c(-c2ccccc2)c2cc(OC)ccc2c(=O)n1Cc1ccccc1` returned a Kd in test [1] of 0.11 µM.
For `Cn1ccc2ncnc(Oc3cccc(C(=O)Nc4ccccc4)c3)c21`, the Kd in test [2] was > 10 µM.
On the same count and under the same terms, for `COc1ccc(C2=C(Nc3cccc(C(=O)O)c3)C(=O)NC2=O)cc1` [SB-390765] the value was > 10 µM.
As for `O=c1cc(N2CCOCC2)nc2n(Cc3cccc(Cl)c3Cl)ccn12` [GSK2286295], the Kd in test [3] was > 10 µM.
Regarding `O=C(Nc1n[nH]c2cc(-c3cccc(F)c3F)ccc12)C1CC1` [SB-733894], the Kd in [4] was > 10 µM.
As for `COc1cccc(-c2cc(-c3c[nH]nc3-c3ccccn3)ccn2)c1` [GW680338], in [5], the Kd was > 10 µM.
Take `Cc1cc(-c2ccc3c(c2)CC[C@@H](N[C@@H](C)c2ccccc2)C3)cnc1N.Cl` [GW412617]: the Kd in test [6] was 0.043 µM.
For `COc1cccc(NC(=O)NC2CCN(c3ccnc(Nc4ccc(F)cc4)n3)C2)c1` (stereo not drawn) [GSK1379721], the Kd in test [7] and in [8] was > 10 µM throughout.
On to `COc1ccccc1CNC(=O)c1cc(C(=O)c2ccccc2C)c[nH]1` [GSK364507], for which, in test [9], the Kd was > 10 µM.
Consider `Cc1cccc(-c2nc(Nc3cccc(C(N)=O)c3)c3ccccc3n2)n1` [GW876019], for which the Kd in test [10] is > 10 µM.
Regarding `Cc1ccc(NC(=O)Nc2cccc(Cl)c2)cc1-c1ccc(C(=O)Nc2ccncc2)cc1` [GSK1398468], in test [10], the Kd is > 10 µM.
Consider `Fc1cc(Cl)ccc1Nc1ccnc2cc(-c3ccc(CN4CCCCC4)o3)ccc12` [GW560116], for which the Kd in test [11] is > 10 µM.
As to `CCCc1ccc(S(=O)(=O)NC2CCN(c3ccnc(Nc4ccc(F)cc4)n3)C2)cc1` (stereo not drawn) [GSK1379715], the Kd in test [12] is > 10 µM.
`CCn1c(-c2ccccn2)nc2cnccc21` [SB-736398]: the Kd in [12] is > 10 µM.
Take `Cc1ccc(-c2cc(-c3c[nH]nc3-c3ccccn3)ccn2)cc1` [GW684088]: the equilibrium dissociation constant (Kd) in test [13] worked out at 0.061 µM.
`Cc1ccc(NC(=O)Nc2cc(C(C)(C)C)nn2-c2ccccc2)cc1` [GSK1014915]: the Kd in test [14] is 0.37 µM.
With `NC(=O)c1nnc2ccccc2c1N`, in test [15], the Kd was > 10 µM.

Values taken from PMC5540273 (PLoS ONE, 2017).
